Several values for one entry are separate records, joined by “and”; a condition that tells them apart may be missing. Equal entries are not always repeated. The whole screen tested about 360,000 compounds, of which about 3,000 (0.83%) were called active. Cut-off read from the data, not from the text of the source: active = inhibition above about 50%; inactive = the rest. For the sample, actives were picked, then their nearest neighbours and some compounds at random.
Biological target: DNA (cytosine-5)-methyltransferase 1 (Homo sapiens) (UniProt P26358)
Sequence (P26358 504-1616 limits assumed): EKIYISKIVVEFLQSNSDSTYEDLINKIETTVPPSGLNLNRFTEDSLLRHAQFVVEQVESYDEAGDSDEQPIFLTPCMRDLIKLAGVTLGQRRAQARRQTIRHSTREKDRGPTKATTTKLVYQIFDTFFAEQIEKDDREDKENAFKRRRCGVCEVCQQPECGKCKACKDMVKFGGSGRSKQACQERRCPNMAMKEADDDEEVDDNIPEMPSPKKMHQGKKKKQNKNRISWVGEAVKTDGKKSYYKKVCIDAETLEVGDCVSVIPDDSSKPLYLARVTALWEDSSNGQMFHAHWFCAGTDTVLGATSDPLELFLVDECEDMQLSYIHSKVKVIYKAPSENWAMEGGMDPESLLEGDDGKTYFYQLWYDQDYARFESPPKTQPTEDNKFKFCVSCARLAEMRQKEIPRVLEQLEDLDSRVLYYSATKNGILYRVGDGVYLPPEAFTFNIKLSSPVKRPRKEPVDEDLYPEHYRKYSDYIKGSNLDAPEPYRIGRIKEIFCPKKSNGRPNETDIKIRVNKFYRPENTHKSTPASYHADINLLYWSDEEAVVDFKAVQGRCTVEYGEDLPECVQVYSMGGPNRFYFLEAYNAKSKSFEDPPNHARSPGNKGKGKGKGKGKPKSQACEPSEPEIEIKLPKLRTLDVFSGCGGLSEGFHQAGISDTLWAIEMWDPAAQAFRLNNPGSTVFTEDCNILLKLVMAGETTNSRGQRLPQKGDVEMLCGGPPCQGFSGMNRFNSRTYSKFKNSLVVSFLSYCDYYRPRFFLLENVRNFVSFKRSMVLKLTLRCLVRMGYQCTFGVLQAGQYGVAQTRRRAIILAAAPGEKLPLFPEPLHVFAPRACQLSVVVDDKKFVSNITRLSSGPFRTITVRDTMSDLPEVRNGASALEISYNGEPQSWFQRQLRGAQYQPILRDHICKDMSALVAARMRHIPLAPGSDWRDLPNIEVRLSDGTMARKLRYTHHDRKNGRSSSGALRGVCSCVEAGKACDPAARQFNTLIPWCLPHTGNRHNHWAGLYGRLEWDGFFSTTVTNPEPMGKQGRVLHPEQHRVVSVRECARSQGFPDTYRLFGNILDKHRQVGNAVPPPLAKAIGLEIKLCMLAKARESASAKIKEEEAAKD
Test: human DNMT1 methyltransferase inhibitors, primary screen, biochemical, molecular beacon, fluorescence, HinP1I cleavage, uHTS (AID 588458)
Conditions: at 10 µM, hits give high values

Structure (SMILES)	inhibition (reported as % activation of signal)
CCOC(=O)c1c(-c2ccccc2)oc2ccc(OC(=O)N(C)C)cc12	-3% (inactive)
N#CC1=C(N)Oc2c(c(=O)oc3ccccc23)C1c1ccccc1OC(=O)c1cccs1 (stereo not given)	0.68% (inactive)
CCOC(=O)C(O)(c1ccc(N=Cc2ccccc2O)c(C)c1)C(F)(F)F (stereo not given)	0.86% (inactive)
O=C1NC(=O)N(Cc2ccco2)C(=O)/C1=C\c1cccn1CCOc1ccccc1	52.4% (active)
CCN1CCN(C(=O)Cc2coc3cc(C)cc(C)c23)CC1	2.55% (inactive)
O=P(OC1=CCCCC1)(c1ccccc1)c1ccccc1	-0.46% (inactive)
Cc1cc(/C=C2/C(=O)NC(=O)N(Cc3ccco3)C2=O)c(C)n1-c1ccc(C(=O)O)cc1	51.8% (active)
CC(C)n1c(=O)c(C=Nc2ccc(Br)cc2)c(O)n(Cc2ccco2)c1=O	3.48% (inactive)
CC1=C(C(=O)Nc2ccccc2)SCCO1	87.4% (active)
Cc1cc(C=C2C(=O)NC(=O)NC2=O)c(C)n1-c1ccncc1	5.18% (inactive)
COc1ccc(NC(=O)N2Cc3ccccc3-n3nncc3C2)cc1	7.01% (inactive)
Cc1ccc(-c2nc3ccccc3c(=O)n2-c2ccc(Br)cn2)cc1	-0.14% (inactive)
CC(=NC1CCN(Cc2ccccc2)CC1)c1c(O)n(C)c(=O)n(C)c1=O	2.93% (inactive)
CC12CCC3C(CCC4CC(=O)CCC43C)C1CC(=NO)C2=O (stereo not given)	0.34% (inactive)
O=C1C2(Cl)C3(Cl)C4(Cl)C(Cl)(Cl)C5(Cl)C3(Cl)C1(Cl)C5(Cl)C24Cl (stereo not given)	-6.15% (inactive)
COc1cc(C(=O)N2Cc3ccc(Br)cc3-n3nncc3C2)cc(OC)c1OC	3.06% (inactive)
Cc1cc(C)cc(NC(=S)NC2CC3CCCC(C2)N3Cc2cccs2)c1 (stereo not given)	-3.24% (inactive)
COc1ccc(N2C(=O)/C(=C/c3ccco3)C(=O)NC2=S)cc1	97.9% (active)
COC(=O)C1=C(c2ccc(OCc3ccccc3)cc2)C[C@@H]2CC[C@H]1N2C(=O)NCc1ccc(Cl)cc1	-11.6% (inactive)
Cc1c(C(=O)O)cccc1-n1c(C)cc(/C=C2\C(=O)NC(=O)N(c3ccc4c(c3)OCO4)C2=O)c1C	86.2% (active)
Cc1ccnc(-n2c(C)cc(/C=C3\C(=O)NC(=S)N(C)C3=O)c2C)c1	5.36% (inactive)
Fc1ccc(C2N3CCCN23)cc1 (stereo not given)	0.57% (inactive)
O=C1NC(=O)N(Cc2ccco2)C(=O)/C1=C\c1ccc(-c2ccc(F)cc2)o1	79.9% (active)
Oc1ccc2c3c1OC1[C@H](O)CC[C@@]4(O)[C@@H](C2)N(CC2CC2)CC[C@]314 (stereo not given in full)	3.17% (inactive) and 0.16% (inactive)
Cc1ccc(-n2c(C)cc(/C=C3\C(=O)NC(=O)N(C)C3=O)c2C)cc1C	29.9% (inactive)
COC(=O)C(O)(c1ccc(NC(=O)c2ccco2)c(OC)c1)C(F)(F)F (stereo not given)	2.7% (inactive)
Cc1cc(-c2ccc(N)c(C)c2)ccc1N	-7.86% (inactive)
COC(=O)C1=C(c2c(C)noc2C)C[C@@H]2CC[C@H]1N2C(=O)NCc1ccc2c(c1)OCO2	2.7% (inactive)
CC1CNCCN1c1ccc(Cl)cc1 (stereo not given)	-33.5% (inactive)
CC1=C(C(=O)Nc2ccccc2)S(=O)(=O)CCO1	2.83% (inactive)
